Reference: PubChem BioAssay
Activity calls are given as the source filed them. Unless noted, the rule behind the calls is not given here.

Tests used:
[1] = resazurin metabolic signal in HepG2 cells – cell-based, resazurin fluorescence, 24 h, PK04 Diversity Set, profiling panel (AID 1172); conditions: HepG2 viability, higher = more signal; note: test concentration not given here
[2] = budding yeast growth changes without added modifier – OD600, strain BY4716, 24 h, basal condition, primary screen (AID 1173); conditions: S. cerevisiae BY4716 growth, OD600, 24 h; higher = more signal, called active from +8 up or from −8 down
[3] = viability profiling in MM1S myeloma cells – cell-based, resazurin fluorescence, basal, 24 h, PK04 Diversity Set, profiling panel (AID 1174); conditions: higher = more signal, called active from +8 up or from −8 down;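 note: MM1S multiple myeloma cell line; test concentration not given here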
[4] = target: Dihydroorotate dehydrogenase (quinone), mitochondrial (Plasmodium falciparum (isolate 3D7)) (UniProt Q08210); experiment: inhibition of P. falciparum DHODH – biochemical, C-terminal His tag, absorbance 600 nm, primary screen (AID 1175); conditions: PfDHODH enzyme, DCIP absorbance 600 nm; higher = more signal, called active from +8 up or from −8 down;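 note: recombinant parasite enzyme with a five histidine tag at its C terminus; test concentration not given here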
Sequence of Dihydroorotate dehydrogenase (quinone), mitochondrial (Plasmodium falciparum (isolate 3D7)) (Q08210 whole entry, looked up): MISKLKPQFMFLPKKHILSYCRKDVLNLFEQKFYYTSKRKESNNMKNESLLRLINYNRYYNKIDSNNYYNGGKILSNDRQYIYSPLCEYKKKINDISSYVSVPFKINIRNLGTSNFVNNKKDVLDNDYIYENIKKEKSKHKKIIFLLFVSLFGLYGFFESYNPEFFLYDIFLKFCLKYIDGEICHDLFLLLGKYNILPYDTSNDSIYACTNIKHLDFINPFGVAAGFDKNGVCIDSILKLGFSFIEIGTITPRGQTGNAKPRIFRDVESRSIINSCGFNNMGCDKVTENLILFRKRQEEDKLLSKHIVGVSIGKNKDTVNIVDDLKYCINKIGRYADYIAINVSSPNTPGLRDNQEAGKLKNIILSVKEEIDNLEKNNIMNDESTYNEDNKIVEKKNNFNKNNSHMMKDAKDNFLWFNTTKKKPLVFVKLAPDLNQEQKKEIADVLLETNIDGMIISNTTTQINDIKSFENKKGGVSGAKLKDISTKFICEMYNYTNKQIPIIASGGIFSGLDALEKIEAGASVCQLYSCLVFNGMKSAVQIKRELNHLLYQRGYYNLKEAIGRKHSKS

[5] = inhibition of PAO1 biofilm formation – strain PAO1, LB-PBS medium, absorbance 600 nm, primary screen (AID 1176); note: test concentration not given here; conditions: P. aeruginosa PAO1 growth/biofilm, A600, 12 h; higher = more signal
[6] = growth modulation of vineyard yeast isolate – strain RM11-1a, OD600, basal, 24 h, primary screen (AID 1177);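 note: cultures grown under basal conditions with no added stressor; test concentration not given here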; conditions: S. cerevisiae RM11-1a growth, OD600, 24 h; higher = more signal, called active from +8 up or from −8 down
[7] = growth of efflux-deficient E. coli DRC39 – strain DRC39, OD650, 24 h, E. coli filamentation inducers, primary screen (AID 1178);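 note: growth measured as culture turbidity by optical density at 650 nm; test concentration not given here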; conditions: E. coli DRC39 acrAB, higher = more signal, called active from +8 up or from −8 down
[8] = growth of efflux-deficient E. coli DRC39 – strain DRC39, OD650, 48 h, E. coli filamentation inducers, primary screen (AID 1179);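 note: screen aims at cell division blockers that make cells filament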; conditions: E. coli DRC39 delta-acrAB growth, higher = more signal, called active from +8 up or from −8 down
[9] = viability profiling in RPMI8226 myeloma cells – cell-based, resazurin fluorescence, basal, 24 h, PK04 Diversity Set, profiling panel (AID 1180); conditions: higher = more signal;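 note: RPMI8826 multiple myeloma cell line at 5000 cells per well; test concentration not given here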
[10] = target: E3 ubiquitin-protein ligase XIAP (Homo sapiens) (UniProt P98170); experiment: small molecules binding XIAP protein – biophysical, small-molecule microarray, fluorescence 635 nm, primary screen (AID 1181); conditions: higher = more signal;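 note: score merges 667 nm emission and signal to noise over triplicate slides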
Sequence of E3 ubiquitin-protein ligase XIAP (Homo sapiens) (P98170 whole entry, looked up): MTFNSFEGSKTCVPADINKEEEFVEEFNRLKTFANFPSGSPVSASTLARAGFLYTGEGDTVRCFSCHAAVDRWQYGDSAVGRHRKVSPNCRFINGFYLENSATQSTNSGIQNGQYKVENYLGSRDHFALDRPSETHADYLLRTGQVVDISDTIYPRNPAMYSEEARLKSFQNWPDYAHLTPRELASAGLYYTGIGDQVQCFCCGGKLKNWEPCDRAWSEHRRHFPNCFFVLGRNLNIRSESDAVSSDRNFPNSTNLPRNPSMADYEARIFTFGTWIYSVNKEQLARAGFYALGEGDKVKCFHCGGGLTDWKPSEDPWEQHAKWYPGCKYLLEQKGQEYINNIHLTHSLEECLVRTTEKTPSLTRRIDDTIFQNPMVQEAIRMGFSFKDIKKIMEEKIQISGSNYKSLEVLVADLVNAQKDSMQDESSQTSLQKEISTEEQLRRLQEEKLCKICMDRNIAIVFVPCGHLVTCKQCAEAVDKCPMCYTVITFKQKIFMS

Row | SMILES | z-score [1] | z-score [2] | z-score [3] | composite z-score [4] | z-score [5] | z-score [6] | z-score [7] | z-score [8] | z-score [9] | composite z-score [10]
1 | COc1ccc(O[C@H]2C=C[C@@H](c3ccccc3)O[C@@H]2CON=C(C)CCN2CCc3nc(-c4ccccc4)c(-c4ccccc4)cc3C2)cc1 | 0.449 | -0.606 (inactive) | -0.159 (inactive) | 0.503 (inactive) | 0.135 (inactive) | 1.21 (inactive) | -0.166 (inactive) | -1.89 (inactive) | 0.382 | -0.0536
2 | COC(=O)CC=C[C@@H](C)[C@@H](C=NO[C@@H]1O[C@H](COC(C)=O)[C@@H](OC(C)=O)[C@H](OC(C)=O)[C@H]1OC(C)=O)NS(=O)(=O)c1ccc(C)cc1 | 0.22 | 0.653 (inactive) | -1.04 (inactive) | -0.069 (inactive) | 0.298 (inactive) | -0.186 (inactive) | -1.8 (inactive) | -0.57 (inactive) | -0.437 | -0.177
3 | COC(=O)[C@H]1O[C@@H](c2c(OC)c(OC)c(C)c(OC)c2OC)[C@H](C)[C@@H](O)[C@H]1C | -0.617 | -0.615 (inactive) | -1.76 (inactive) | -0.0757 (inactive) | 0.417 (inactive) | 0.275 (inactive) | 0.968 (inactive) | 0.926 (inactive) | -0.456 | -0.13
4 | COc1cccc([C@@H]2Oc3ccc(OC)cc3C(=O)[C@H]2O)c1 | 0.115 | -8.27 (active) | 0.0409 (inactive) | -2.73 (inactive) | -0.364 (inactive) | -0.55 (inactive) | -1.47 (inactive) | -2.37 (inactive) | 0.329 | -0.0773
5 | CCOC(=O)[C@H](Cc1ccccc1)NC(=O)CCC1CC(OC(=O)NCCc2ccc(F)cc2)CC2(CCCC(COC(=O)NCCOC)O2)O1 (stereo not given in full) | -0.154 | -0.664 (inactive) | -0.195 (inactive) | -1.47 (inactive) | 0.487 (inactive) | 0.128 (inactive) | 1.21 (inactive) | 0.195 (inactive) | 0.673 | -0.242
6 | CCOC(=O)[C@H](Cc1ccccc1)NC(=O)CCC1CC(OC(=O)NCCc2ccc(F)cc2)CC2(CCCC(COC(=O)NCc3ccccc3)O2)O1 (stereo not given in full) | 0.567 | -0.298 (inactive) | 0.159 (inactive) | -0.447 (inactive) | 0.013 (inactive) | 0.694 (inactive) | 0.321 (inactive) | -0.158 (inactive) | -0.0066 | -0.0525
7 | CCOC(=O)[C@H](CC(C)C)NC(=O)CCC1CC(OC(=O)NCc2cccc3ccccc23)CC2(CCCC(COC(=O)NCc3ccncc3)O2)O1 (stereo not given in full) | -0.232 | -0.101 (inactive) | 0.192 (inactive) | 0.0964 (inactive) | 0.368 (inactive) | 0.559 (inactive) | 1.1 (inactive) | 0.399 (inactive) | -0.404 | -0.105
8 | COc1ccc(O[C@H]2C=C[C@@H](c3ccccc3)O[C@@H]2CON=CC[C@@H]2C=C[C@H](OC(C)=O)[C@@H](COC(C)=O)O2)cc1 | 0.185 | 2.06 (inactive) | -0.0893 (inactive) | 0.0159 (inactive) | 0.405 (inactive) | 1.34 (inactive) | 0.503 (inactive) | -0.185 (inactive) | -0.604 | 0.0391
9 | O=C1C[C@@H](O)[C@@H](O)[C@@H]2[C@@H]3C(=O)N(C[C@@H]4CCCO4)C(=O)[C@@H]3CC[C@@H]12 | -0.429 | 0.0532 (inactive) | -0.272 (inactive) | 0.204 (inactive) | 0.565 (inactive) | -0.129 (inactive) | 0.469 (inactive) | 0.582 (inactive) | -0.12 | -0.0989
10 | COC(=O)[C@H](C)NC(=O)CCC1CC(OC(=O)NCCc2ccc(F)cc2)CC2(CCCC(COC(=O)NCCC(C)C)O2)O1 (stereo not given in full) | -0.666 | -1.27 (inactive) | 0.711 (inactive) | -2.05 (inactive) | 0.675 (inactive) | -1.15 (inactive) | 0.29 (inactive) | -0.947 (inactive) | 0.967 | -0.102
11 | C[C@H]1CC[C@H]2C(=O)OC(CO)CN2[C@@H]1c1ccc(Br)cc1 (stereo not given in full) | 0.228 | -1.23 (inactive) | -0.0363 (inactive) | -0.0747 (inactive) | 0.967 (inactive) | -0.373 (inactive) | -0.472 (inactive) | -0.304 (inactive) | 0.979 | 0.213
12 | CC(C)C[C@H](NC(=O)CCC1CC(OC(=O)NCc2cccc3ccccc23)CC2(CCCC(COC(=O)NCc3ccccc3)O2)O1)C(=O)NCC(c1ccccc1)c1ccccc1 (stereo not given in full) | 0.1 | -0.245 (inactive) | 0.284 (inactive) | -0.79 (inactive) | 0.851 (inactive) | -0.0457 (inactive) | 0.64 (inactive) | 0.628 (inactive) | 0.731 | -0.242
